Compounds with a hit are over-represented: about 5.8% of the library has one in this group of screens.
PINK1 modulator – changes PINK1 expression; AID 624263; Potency, µM (top dose mostly 76.6 µM), inactives show top-dose activation (PINK1 increase), actives largely listed as activators; 410,000 compounds, 0.2% hits; PINK1 immunofluorescence, high-content cytometry, 24 h; active = well fitted activation curve with a large enough effect; inconclusive = small, poorly fitted or top-dose-only effect; cell line not stated here; note: % of control where 0% means no effect; nearly all actives have a fitted effect of over 65% in size
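Stable cell line treated 24 h with compounds at 5 concentrations (CCCP controls), then fixed and immunostained for PINK1 plus nuclear and cell stains; PINK1 immunofluorescence quantified by laser-scanning microplate cytometry.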
KB-3-1 tox – KB-3-1 parental cell cytotoxicity. KB-3-1 viability, CellTiter-Glo ATP luminescence, 72 h. Potency, µM (series often up to 46.1 µM), usual class: cytotoxic. 400,000 compounds, 1.4% hits. AID 1347075; note: % is set by controls: 0 for no effect and ±100 for the full control effect; nearly all actives have a fitted effect of over 60% in size
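Multi-concentration cytotoxicity screen in KB-3-1 cells grown in DMEM lacking phenol red with 10% FBS. After 72 h at 37 °C with compound, ATP-dependent luminescence was recorded.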
MCF10A rerep – inducers of DNA re-replication in MCF 10A breast cells | MCF 10A DNA re-replication, Hoechst nuclear intensity, 48 h | Potency, µM (series often up to 46.1 µM), inactives show at the highest dose activity, positive = re-replication, usual class: activators | 350,000 compounds, 2.9% hits; note: % of control where 0% means no effect; nearly all actives have a fitted effect of over 50% in size
KB-V1 cytotox – kills drug-selected multidrug resistant KB-V1 cells; KB-V1 MDR cells viability, CellTiter-Glo, 72 h; Potency, µM (doses to about 46.1 µM), actives largely listed as cytotoxic; 400,000 compounds, 3.4% hits; AID 1347076; note: % is set by controls: 0 for no effect and ±100 for the full control effect; nearly all actives have a fitted effect of over 60% in size
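Cells of the MDR subline KB-V1 are plated, dosed with compound at multiple concentrations, and incubated 72 h at 37 degrees C; CellTiter-Glo is then added and luminescence read after 10 min.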
SW480 rerep – inducers of DNA re-replication in SW480 colon cancer cells; SW480 DNA re-replication, Hoechst DNA content imaging, 48 h; Potency, µM (series often up to 46.1 µM), for inactives: at the top dose re-replication activation, usual class: activators; 340,000 compounds, 1.8% hits; AID 624297; note: % of control where 0% means no effect; nearly all actives have a fitted effect of over 55% in size
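250 cells/well; 23 nL cpd via pin tool; 48 hr, 37 C, 5% CO2; Hoechst 40 min; imager read of total nuclear intensity, ex 405/em 500-530 nm.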
12-LOX inh – inhibitors of human 12S-lipoxygenase ALOX12; P18054; purified 12hLO, xylenol orange hydroperoxide absorbance; Potency, µM (series often up to 108 µM), without a hit: at the top dose activity change, negative = inhibition, actives largely listed as inhibitors; 580,000 compounds, 1.1% hits; AID 1671190; note: % is set by controls: 0 for no effect and ±100 for the full control effect
Target sequence (P18054 whole entry, looked up): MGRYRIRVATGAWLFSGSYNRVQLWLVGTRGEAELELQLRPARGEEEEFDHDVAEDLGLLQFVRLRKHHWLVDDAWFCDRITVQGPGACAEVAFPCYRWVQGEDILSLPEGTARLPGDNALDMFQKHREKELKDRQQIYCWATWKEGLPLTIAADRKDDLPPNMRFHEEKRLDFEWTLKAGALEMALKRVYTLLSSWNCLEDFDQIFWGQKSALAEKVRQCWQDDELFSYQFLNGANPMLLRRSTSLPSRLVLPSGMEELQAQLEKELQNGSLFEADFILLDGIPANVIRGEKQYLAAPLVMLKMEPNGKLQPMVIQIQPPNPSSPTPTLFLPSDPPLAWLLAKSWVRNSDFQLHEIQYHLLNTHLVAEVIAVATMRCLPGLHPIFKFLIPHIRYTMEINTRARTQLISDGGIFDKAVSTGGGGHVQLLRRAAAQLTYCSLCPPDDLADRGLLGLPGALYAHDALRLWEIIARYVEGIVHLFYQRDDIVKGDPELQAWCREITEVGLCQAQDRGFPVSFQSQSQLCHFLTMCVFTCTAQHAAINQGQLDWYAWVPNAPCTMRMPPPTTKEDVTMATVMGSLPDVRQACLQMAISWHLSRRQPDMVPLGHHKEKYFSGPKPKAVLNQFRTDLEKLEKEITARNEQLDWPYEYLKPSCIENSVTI
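Purified human 12hLO (150 nM final) in 25 mM Hepes, 0.01% Triton X-100, pH 7.0 was preincubated 15 min at room temperature with compound. Then 40 uM arachidonic acid was added, 30 min. Hydroperoxide was read by Fe-XO absorbance ratio 573/405 nm.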
* marks the source's active call; other numbers are inactive results; i = inactive; u = inconclusive; x = not tested or not shown; ! = not confirmed by another sample; [ ] = another dose, or the depositor's remark. Unless noted, calls come from the whole dose curve; as a rule, active = well fitted curve in the direction sought with a large enough effect; inconclusive = small, poorly fitted or top-dose-only effect, or another doubt; inactive = no such curve, though single readings can be large; an effect the other way counts as inactive or inconclusive. Potency is the fitted concentration of half-maximal effect.

SMILES	PINK1 modulator	KB-3-1 tox	MCF10A rerep	KB-V1 cytotox	SW480 rerep	12-LOX inh
CCn1c(/C=C/Nc2ccccc2)[n+](CC)c2ccc(Cl)cc21	8.9%	u	-5.0%	i	-2.1%	u
O=C(CNC(=O)NCCc1ccccc1)NCC(F)(F)F	x	x	x	x	x	-42.4%
COc1ccc(NC(=O)c2ccc(CN(c3cc(Cl)ccc3C)S(=O)(=O)c3ccccc3)cc2)cc1OC	-1.8%[38.3 µM]	i	16.3%	3.66µM*	5.3%	13.8%
CCCCn1c(SCc2ccccc2C)nc2ccsc2c1=O	5.0%	x	x	x	x	-10.3%
CN(CC(=O)Nc1ccccc1Br)C(=O)c1ccccc1OCc1ccc(Cl)cc1	-1.0%	u	19.9%	5.8µM*	6.5%	8.0%
CC(=O)NC(c1ccc(C(C)C)cc1)c1ccc2cccnc2c1O (stereo unspecified)	4.9%	0.651µM*	u	u	0.82µM*	-15.3%
Cc1sc2ncnc(NC3CCN(Cc4ccccc4)CC3)c2c1C	0.3%	u	16.8%	1.64µM*	12.4%	3.8%
CC1CCCCC1NC(=O)COC(=O)c1c2c(nc3ccccc13)/C(=C\c1ccco1)CC2 (stereo unspecified)	3.3%	i	18.4µM*	i	u	15.8µM*
Nc1ncnc2oc(-c3ccoc3)c(-c3ccco3)c12	-0.3%	i	x	i	x	x
C=C(C)CNC(=S)NNC(=O)CCn1c2ccccc2c2ccccc21	-1.5%	u	u	18.4µM*	u	u
Cn1cc(/C=N\NC(=O)C2COc3ccccc3O2)c2ccccc21 (stereo unspecified)	x	x	5.8µM*	x	17.5%	21.2%
COc1ccc(C=NNC(=S)Nc2ccc(F)cc2)cc1OC	8.5%	i	6.1%	i	-4.1%	u
NC(=O)CN1CCC(c2nc3ccccc3o2)CC1	x	x	x	x	x	7.7%
CCn1c(-c2ccc3[nH]c(C)c(C)c3c2)n[nH]c1=S	x	i	1.0%	u	u	10µM*
CC(CN(C)C)CN1c2ccccc2Sc2ccccc21 (stereo unspecified)	0.2%	i	-9.2%	18.4µM*	-20.0%	-27.4%
COc1cc(CNC2CCCC2)cc(Cl)c1OCc1ccccc1F	23.4%[38.3 µM]	i	2.2%	23.1µM*	-5.6%	-28.8%
COc1cccc(C(=O)CN2CCN(S(=O)(=O)c3ccc(Cl)cc3)CC2)c1	-1.3%	i	x	i	x	56.2µM*
O=C(NC1CC1)c1c(O)c2ccccc2[nH]c1=O	-0.9%	u	u	i	-11.7%	3.1%
CN(C)/C=C/C(=O)c1ccc(-n2cccc2)cc1	0.5%	i	u	u	-19.0%	u
Cc1ccc(-c2c(C)n3c4c(=O)n(C)c(=O)n(C)c4nc3n2-c2cccc(O)c2)cc1	0.4%	u	x	18.4µM*	x	u
O=C(CSc1nncn1-c1ccccc1F)Nc1ccccc1C(=O)NCCc1ccccc1	x	x	x	x	x	-22.6%
O=Cc1cn(-c2ccccc2)nc1-c1ccc(F)cc1	0.5%	i	1.2%	i	-2.3%	16.8%
O=C1C2C3C=CC(C3)C2C(=O)N1CCc1ccccc1 (stereo unspecified)	-5.8%[38.3 µM]	i	15.8%	i	0.0%	12.0%
CC(NC(=O)Cc1cccc2cccnc12)c1ccccc1 (stereo unspecified)	x	x	x	x	x	-1.0%
O=C1CCSc2ccc(C(=O)NNC(=S)NCc3ccccc3)cc2N1	x	x	x	x	x	13.9%
SMILES	PINK1 modulator	KB-3-1 tox	MCF10A rerep	KB-V1 cytotox	SW480 rerep	12-LOX inh
CCc1ccc2nc(N(CCCN(C)C)C(=O)c3ccc(S(=O)(=O)N(C)C4CCCCC4)cc3)sc2c1	0.2%	u	18.4µM*	i	u	2.3%
COc1ccc(C(C)=O)cc1CSc1nnc(C)n1-c1ccccc1	1.4%	i	1.6%	20.6µM*	-3.3%	-12.1%
CN(CC(=O)Nc1cccc(F)c1)C(=O)c1ccc(-c2cccc(C(F)(F)F)c2)o1	3.6%	i	27.6%	u	1.3%	-3.3%
O=C(CS(=O)(=O)c1nc(-c2ccc(Cl)cc2)cn1-c1ccccc1)Nc1cccc(Cl)c1	1.4%	16.4µM*	x	16.4µM*	x	-20.5%
Cc1ccc(CNC(=O)N2CCN(c3ccc(C)cc3)CC2)cc1	-1.7%	i	u	i	-6.5%	32.5%
C/C=C/c1ccc(OCC(=O)OCC(=O)c2ccc3c(c2)OCO3)c(OC)c1	x	x	x	x	x	-42.4%
COc1ccc(OCCOC(=O)Cn2cnc3c2c(=O)n(C)c(=O)n3C)cc1	x	x	x	x	x	21.2%
Cc1cc(NC(=O)CCn2cnc3c2c(=O)n(C)c(=O)n3C)ccc1Br	x	x	x	x	x	7.3%
CN(C)c1cc(O)c(C(=S)Nc2ccccc2)c(N(C)C)c1	6.0%	u	u	16.4µM*	15.7%	-14.1%
Cc1nc2ccc(Cl)cc2cc1C(=O)NCC(=O)N1CCCCC1	x	x	x	x	x	18.6%
O=C(Nc1ccc(F)cc1F)c1ccc2c(Cl)c3c(nc2c1)CCCC3	x	x	x	x	x	0.2%
Cc1c(C(=O)Nc2ccc(C(=O)Nc3ccccc3)cc2)cccc1[N+](=O)[O-]	4.3%	i	17.3%	u	-6.9%	-7.2%
CCn1c(SCC(=O)N/N=C/C(C)=C/c2ccco2)nnc1-c1ccccc1	8.6%[38.3 µM]	i	24.6%	14.6µM*	4.8%	-8.1%
COc1cc2c(cc1NC(=O)CSc1cccc[n+]1[O-])oc1ccccc12	0.6%	u	14.7%	11.6µM*	-7.0%	-2.0%
Cc1ccnn1CCSCC(=O)O	2.4%[38.3 µM]	i	20.6µM*	i	0.1%	u
Cc1cc(CC(=O)O)c(C)cc1CC(=O)O	0.9%	i	10.4%	u	0.6%	-2.5%
O=c1cc(CSc2nnnn2-c2ccccc2)[nH]n1-c1ccc(F)cc1	x	x	x	x	x	17.8µM*
NNc1ccc(F)cc1F	x	x	x	x	x	4.47µM*
CCN(CC)CCNCc1cc(Br)ccc1OCC(=O)NCc1ccccc1	-2.1%	i	4.4%	u	u	28.2µM*
CN(C)c1nc(N/N=C/c2c[nH]c3ccccc23)nc(N2CCOCC2)n1	-0.2%	i	19.5%	i	14.6µM*	u
O=C(Nc1c(N2CCCC2)c2ccccc2oc1=O)C1CC1	x	x	x	x	x	4.5%
NC(=O)C1CCN(c2nccc(-c3ccc4c(c3)OCCCO4)n2)CC1	x	i	x	i	x	x
CCN(CC)C(=O)c1ccc(CNC(=O)N(C)C(C2CC2)C2CC2)cc1	x	x	x	x	x	6.4%

From PubChem
